Reference: PubChem BioAssay (EPA / NIEHS)
Results filed as inconclusive are left out. The source made the active and inactive calls. Rule for the calls: active = hit-call score of the fitted dose curve at least 0.9, where 1 is the maximum; inconclusive = response in the unintended direction; inactive = score below 0.9.

Each compound was assayed against human Ephrin type-A Receptor 1 (EphA1), EPHA1 (gene 2041) (UniProt P21709) (assay: NVS_ENZ_hEphA1: NovaScreen (NVS) Enzymatic Assay for human Ephrin type-A Receptor 1 (EphA1) (AID 2283158)).
Protocol: NVS_ENZ_hEphA1 is a biochemical, single-readout assay that uses extracted gene-proteins in a cell-free assay. Measurements were taken 1 hour after chemical dosing in a 384-well plate.NVS_ENZ_hEphA1 is one of one assay component(s) measured or calculated from the NVS_ENZ_hEphA1 assay. It is designed to make measurements of enzyme activity, a form of enzyme reporter, as detected with fluorescence intensity signals by Fluorescence and electrophoretic mobility shift technology.Data from the assay component NVS_ENZ_hEphA1 was analyzed into 1 assay endpoint. This assay endpoint, NVS_ENZ_hEphA1, was analyzed in the positive analysis fitting direction relative to DMSO as the negative control and baseline of activity. Using a type of enzyme reporter, loss-of-signal activity can be used to understand changes in the enzymatic activity as they relate to the gene EPHA1. Furthermore, this assay endpoint can be referred to as a primary readout, because this assay has produced multiple assay endpoints where this one serves a enzymatic activity function. To generalize the intended target to other relatable targets, this assay endpoint is annotated to the kinase intended target family, where the subfamily is receptor tyrosine kinase.
Binding assays used specific radioligands (tritiated, iodinated) with non-radioactive competitive displacement ligands in agonist or antagonist protocols (as indicated) and various reference compounds and inhibitors to titrate specific binding to receptors and transporters. Most enzyme assays (CYPs, kinases, phosphatases, proteases, HDACs) used recombinant protein and specific substrates (fluorescence mostly, some colorimetric and radioactive) and inhibitors, followed by a biochemical separation of substrate and product. All assays for the biochemical HTS were initially run in duplicate at a single concentration (10 uM for CYP450 assays and 25 uM for all others). Assay-chemical combinations meeting a pre-defined threshold (e.g., 30% inhibition and other criteria defined below) were then run in singleton concentration-response format with maximum concentration of 20 uM for CYPs and 50 uM for all others. Each assay was run with positive and negative controls, and concurrent controls on every plate. The follow-up (secondary) screen tested active chemical-pairs in concentration series, as well as a few additional assays not tested in the primary screen, some selected negative inactives, and several cases re-run in the concentration series for confirmatory purposes.

Sequence of human Ephrin type-A Receptor 1 (EphA1), EPHA1 (gene 2041) (P21709 whole entry, looked up): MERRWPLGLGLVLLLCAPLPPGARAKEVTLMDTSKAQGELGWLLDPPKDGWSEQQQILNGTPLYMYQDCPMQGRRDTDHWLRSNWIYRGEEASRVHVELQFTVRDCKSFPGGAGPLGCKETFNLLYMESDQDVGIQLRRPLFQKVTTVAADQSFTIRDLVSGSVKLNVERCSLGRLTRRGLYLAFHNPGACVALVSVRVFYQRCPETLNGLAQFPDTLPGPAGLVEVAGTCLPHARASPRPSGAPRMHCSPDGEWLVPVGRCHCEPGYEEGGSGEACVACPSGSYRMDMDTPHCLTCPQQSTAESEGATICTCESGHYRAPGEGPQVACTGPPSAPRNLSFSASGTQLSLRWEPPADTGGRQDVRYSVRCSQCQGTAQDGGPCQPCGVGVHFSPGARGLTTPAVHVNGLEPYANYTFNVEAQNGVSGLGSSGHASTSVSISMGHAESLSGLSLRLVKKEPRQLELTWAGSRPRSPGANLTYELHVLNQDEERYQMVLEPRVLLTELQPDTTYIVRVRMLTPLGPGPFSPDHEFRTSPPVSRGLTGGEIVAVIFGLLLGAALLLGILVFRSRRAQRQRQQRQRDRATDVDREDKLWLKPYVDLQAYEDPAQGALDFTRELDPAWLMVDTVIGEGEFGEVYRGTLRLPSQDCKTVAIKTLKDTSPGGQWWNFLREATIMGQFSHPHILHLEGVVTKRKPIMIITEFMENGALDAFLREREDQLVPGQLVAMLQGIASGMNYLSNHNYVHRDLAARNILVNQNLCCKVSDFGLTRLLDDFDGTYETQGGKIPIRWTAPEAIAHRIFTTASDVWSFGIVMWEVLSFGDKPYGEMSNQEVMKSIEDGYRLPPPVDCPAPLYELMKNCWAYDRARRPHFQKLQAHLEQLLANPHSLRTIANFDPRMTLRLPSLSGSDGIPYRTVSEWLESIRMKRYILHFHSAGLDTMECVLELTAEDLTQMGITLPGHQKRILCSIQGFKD

Compound | outcome | AC50
O=[N+]([O-])c1ccc(Cl)cc1 | inactive | –
BrCBr | inactive | –
Cc1ncc(C[n+]2csc(CCO)c2C)c(N)n1 | inactive | –
O=P1(NCCCl)OCCCN1CCCl (configuration not stated) | inactive | –
O=C1C(Cl)=C(Cl)C(=O)C(Cl)=C1Cl | inactive | –
O=C(O)CCCc1ccc(N(CCCl)CCCl)cc1 | inactive | –
O=[N+]([O-])C=Cc1ccccc1 | inactive | –
CC(=O)/C=C/c1ccccc1 | inactive | –
CCC(C)(C)O | inactive | –
CC(C)(C)C(=O)CCl | inactive | –
CCC[N+](=O)[O-] | – | 25 µM (active)
N#CCCCCC#N | inactive | –
